# Tested on: TDF
# Experiment: cell number relative to DMSO (% of DMSO); higher = more cells (less growth inhibition / toxicity)
# Settings: concentration: 10 µM; 24 h
# Summary of the method: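 Cell number or H1.0 nuclear intensity appears as percent of the plate control, based on the median of replicates. Measurements came from HCC1569 and TDF cells exposed in triplicate to compounds at 10 µM for 24 h at 37 °C, then imaged in six fields per well at ×10. Positional effects were smoothed out of HCC1569 values.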
# 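Further: TDF denotes transformed human dermal fibroblasts of mesenchymal origin.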
row,Compound,cell number
1,CC(N)Cc1c[nH]c2ccc(OCc3cccs3)cc12.Cl (stereo not drawn),115
2,CC1CC(C)C(=O)C(C(O)CC2CC(=O)NC(=O)C2)C1 (stereo not drawn) [Cycloheximide],41.7
3,CN1C(=O)CCS(=O)(=O)C1c1ccc(Cl)cc1 (stereo not drawn) [Chlormezanone],108
4,CCCCCCC(=O)CCCCCCC=CCC(O)C(O)C(N)(CO)C(=O)O (stereo not drawn) [Myriocin],92.4
5,C[N+]1(C)C2CCC1CC(OC(=O)c1c[nH]c3ccccc13)C2.[I-] (stereo not drawn) [3-Tropanylindole-3-carboxylate methiodide],106
6,CC(C)C1(NC(=O)C2CC3c4cccc5[nH]cc(c45)CC3N(C)C2)OC2(O)C3CCCN3C(=O)C(Cc3ccccc3)N2C1=O.CS(=O)(=O)O (stereo not drawn) [Dihydroergocristine mesylate],110
7,Cl.c1ccc2c(c1)OCC(C1=NCCN1)O2 (stereo not drawn) [Idazoxan hydrochloride],98.8
8,CCCCCCC(C)(C)c1ccc(C2CC(O)CCC2CCCO)c(O)c1 (stereo not drawn),109
9,c1ccc2c(c1)[nH]c1cnccc12 [Norharmane],106
10,CC1=C(O)C(=O)C=C2C1=CC=C1C2(C)CCC2(C)C3CC(C)(C(=O)O)CCC3(C)CCC12C (stereo not drawn) [Celastrol],64
11,CC1=NN=C(c2ccc(N)cc2)c2cc3c(cc2C1)OCO3.Cl,95.2
12,Cc1ccc(S(=O)(=O)NC(CCCCN)C(=O)CCl)cc1.Cl [Na-p-Tosyl-L-lysine chloromethyl ketone hydrochloride],104
13,NC1(C(=O)O)CCC(C(=O)O)C1 (mixture of isomers),106
